# Screening results deposited in PubChem BioAssay by National Center for Advancing Translational Sciences (NCATS).
# HepG2 viability = kills HepG2 cells in TGF-b inhibitor counter-screen; HepG2 CAGA-GFP viability, ATP luminescence, 18 h; Potency, µM (highest dose often 46.1 µM), without a hit: at the top dose activity change, negative = cytotoxicity, hits mostly cytotoxic; 410,000 compounds, 0.76% hits
#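 HepG2 CAGA-GFP cells (1000/well, DMEM with 1% FBS) received compound, then TGF-beta at 500 pg/mL final, and were incubated 18 hours at 37 degrees C. Viability was read by CellTiter-Glo luminescence. Media-only wells were set as complete cell-killing and DMSO as no toxicity.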
# S2 tox = viability counter-screen for ATXN expression inhibitors | S2 cells (HEK-293 line with an ATXN2-luciferase reporter) viability, CellTiter-Fluor protease fluorescence, 24 h | Potency, µM (top dose mostly 56.7 µM), most hits filed as cytotoxic | 400,000 compounds, 0.49% hits; also: nearly all actives have a fitted effect of over 40% in size
# ATXN2 expr inh = ATXN2 expression inhibition; HEK-293 ATXN2-luciferase reporter, luminescence, 24 h; 360,000 compounds, 0.72% hits; AID 1745845; Potency, µM (highest dose often 57 µM), for the others: top-dose activity change, negative = inhibition, hits mostly inhibitors; also: % is scaled to controls: 0 for no effect and ±100 for the full control effect; nearly all actives have a fitted effect of over 55% in size
#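 qHTS (up to 57 uM final) was run with 24 h compound exposure of reporter cells at 37 °C. Each well was multiplexed: SteadyGlo luminescence measured ATXN2-luciferase expression after a fluorogenic Gly-Phe-AFC viability readout (25 uM final).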
# HttQ103 aggreg = reduces HttQ103-GFP aggregates in PC12 cells; PC12 HttQ103-GFP aggregates, Acumen cytometry, 40 h; Potency, µM (series often up to 46.1 µM), without a hit: at the highest dose activity change, negative = inhibition, usual class: inhibitors; 220,000 compounds, 1.1% hits; AID 1688; also: % is scaled to controls: 0 for no effect and ±100 for the full control effect; nearly all actives have a fitted effect of over 60% in size
#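 Aggregates are detected as GFP objects 1–25 µm with signal 6 STDEV over background in lysates of induced PC12 cells. These carry Huntingtin exon 1 with 103 glutamines fused to GFP under an ecdysone promoter; compounds titrated.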
# HTT cytoprotect = protects HTT-Q103 PC12 cells, measured by ATP; 230,000 compounds, 0.14% hits; PC12 HTT-Q103 induced, cytoprotection, ATP luminescence, 40 h; Potency, µM (titrated, usually from 56.4 µM), without a hit: cytoprotection (ATP increase), hits mostly activators; AID 1471; also: % of control where 0% means no effect; nearly all actives have a fitted effect of over 45% in size
#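 Quantitative HTS on tebufenozide-induced (100 nM) PC12 cells expressing HTTQ103 exon 1–GFP; compounds tested as a concentration series; survival measured via cellular ATP.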
# TGFb inhibitor = TGF-b pathway inhibition | Potency, µM (highest dose often 46.1 µM), for inactives: at the highest dose activity, negative = inhibition, most hits filed as inhibitors | HepG2 CAGA-GFP TGF-b/SMAD3 reporter, GFP fluorescence, 18 h; TGF-beta stimulated, 500 pg/mL final | 410,000 compounds, 1.2% hits | AID 588855; also: % is scaled to controls: 0 for no effect and ±100 for the full control effect; nearly all actives have a fitted effect of over 65% in size
#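 First, reporter cells (HEPG2 CAGA-GFP) rested 2 h at 37 degrees C. Next, compounds were pinned in and TGF-beta added to 500 pg/mL final. After 18 h, GFP was imaged per cell and summed per well.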
# The depositor's hits bear a star; i = inactive; ? = inconclusive; / = no result shown; ! = not confirmed by another sample; [ ] = dose if it differs, or a comment. The list is not random: actives were taken first. Their share in the collection is about 2.8%. Calls follow the shape of the dose curve; as a rule, active = well fitted curve in the direction sought with a large enough effect; inconclusive = small, poorly fitted or top-dose-only effect, or another doubt; inactive = no such curve, though single readings can be large; an effect the other way counts as inactive or inconclusive. Potency is read from the fitted curve at half-maximal effect.
SMILES,HepG2 viability,S2 tox,ATXN2 expr inh,HttQ103 aggreg,HTT cytoprotect,TGFb inhibitor
COC(=O)C1=C(C)N(Cc2ccccc2)C(=NCCc2cccnc2)N[C@H]1c1ccc(Br)cc1,15.8µM*,?,31.6µM*,/,/,?
CCNc1nc(NCC)n2c(SCc3ccc(F)cc3)nnc2n1,-58.3%,i,1.7%,2.51µM*,13.0%[10 µM],-45.2%
NC(c1csc(NC(=O)c2cccc(OC(F)(F)F)c2)n1)c1ccccc1Cl (stereo not drawn),-83.7%,?,31.6µM*,/,/,11.2µM*
Cc1ccc(C(=O)C(=O)O)cc1C,/,i,1.6%,/,/,/
COc1ccc2c(c1)CCc1cnc(-n3ncc(C(=O)N4CCN(CCO)CC4)c3C3CC3)nc1-2,/,i,/,/,/,/
COc1cc([C@H]2c3[nH]c4ccccc4c3C[C@H]3C(=O)N4[C@@H](c5cc(OC)c(OC)c(OC)c5)c5[nH]c6ccccc6c5C[C@H]4C(=O)N23)cc(OC)c1OC,14.1µM*,15.8µM*,?,-0.6%,/,?
CC1Cc2ccccc2N1c1ncnc(N)c1[N+](=O)[O-] (stereo not drawn),-16.6%,?,/,0.891µM*,?,?
COc1cccc(C(=O)NC(C)c2nnc3n2CCN(CC=C(C)C)CC3)c1 (stereo not drawn),/,i,/,/,/,/
CCOc1cc(/C=N/O)ccc1OCc1ccc(F)cc1,-41.1%,i,23.7%,-6.8%,8.3%[10 µM],-16.6%
Cc1cc(F)ccc1S(=O)(=O)Nc1ccccc1C(=O)Nc1ccccc1-c1nc2ccccc2[nH]1,7.94µM*,/,?,?,-1.8%[10 µM],?
CCCCc1nc2c(c3c1C[C@H](C)OC3)CN(C(=O)NCCc1c[nH]c3ccccc13)CC2,/,/,/,/,24.7%[10 µM],/
COc1cccc(NS(=O)(=O)c2ccc3c(c2)[C@H]2C=CC[C@H]2[C@@H](c2ccccc2Cl)N3)c1,-49.7%,i,0.0%,/,/,11.2µM*
CN(C)c1ncc2nc(-c3ccc(Cl)cc3)c(=O)n(Cc3cccs3)c2n1,/,/,/,/,-3.2%,/
O=C(Nc1ccc(Cl)cc1)N1CCN(c2ccc3nnc(-c4ccc(F)cc4)n3n2)CC1,-26.5%,?,?,22.4µM*,-13.6%[10 µM],14.1µM*
COc1cc(NC(=O)CN2c3ccccc3CC2C)cc(OC)c1OC (stereo not drawn),-23.5%,i,-1.5%,-3.1%,4.8%,3.2%
CCN(Cc1ccncc1)Cc1nc(Cc2ccccc2Cl)no1,-7.1%,i,/,17.8µM*,-12.0%,-16.6%
Cc1ccc(-c2ccc(CN3C(CC(C)C)C(=O)N(Cc4cn(CCC5OCCCO5)nn4)CCS3(=O)=O)cc2)cc1 (stereo not drawn),-56.8%,/,28.2µM*,/,/,?
CCCCCCn1c(=O)c(-c2ccccc2)c(O)c2ccccc21,21.1%,i,-0.9%,3.6%,-38.9%,30.3%
COCC1CCCN(Cc2ccc3c(c2)CN(C(=O)c2ccc(OC)nc2OC)CCO3)C1 (stereo not drawn),/,i,/,/,/,/
CC(C)NC(=O)COC(=O)CNC(=O)C1CCCCC1,6.0%,/,/,/,/,1.9%
NNC(=S)NC1CCCCCCCCCCC1,8.91µM*,i,/,4.0%[9.22 µM],42.5%[10 µM],10µM*
CCn1cc2nc(SCc3cc(C)ccc3C)n(Cc3ccc(OC)cc3)c(=O)c2n1,-14.5%,i,-2.9%,/,/,-13.6%
CNC(=O)c1ccc(CN(C)C(=O)/C=C/c2ccc(S(=O)(=O)N3CCCCCC3)cc2)cc1,7.08µM*,i,/,/,/,-25.1%
O=C(N/N=C/c1ccc(O)c(O)c1)NC12CC3CC(CC(C3)C1)C2,-34.3%,i,-15.3%,/,/,-6.9%
O=C(CSCc1ccc(C(=O)O)cc1)Nc1ccc2ccccc2c1,-5.8%,i,-10.9%,39.8µM*,/,-19.6%
SMILES,HepG2 viability,S2 tox,ATXN2 expr inh,HttQ103 aggreg,HTT cytoprotect,TGFb inhibitor
CNC(=O)Nc1ccc(-c2nc(N3CC4CCC(C3)O4)c3cnn(C4CCC5(CC4)OCCO5)c3n2)cc1,/,/,-15.7%,/,/,/
CCOC(=O)c1[nH]c2ccc(OC)cc2c1NC(=S)N1CCN(c2cccc(C)c2C)CC1,10µM*,i,-31.4%,5.4%,-9.8%[10 µM],17.8µM*
O=C=Nc1ccc(Cc2ccc(N=C=O)cc2)cc1,/,/,/,/,-6.2%,/
CCOc1ccc(-c2n[nH]c3c2C(c2cccs2)N(c2ccc(Br)cc2)C3=O)cc1 (stereo not drawn),-61.1%,/,/,/,/,6.31µM*
COC(=O)c1c[nH]n2c(=O)c(Cc3ccc(F)cc3Cl)c(C)nc12,-25.9%,i,-15.2%,17.8µM*,-10.5%[0.074 µM],0.0%
Cc1ccc(-n2ncc3c(N4CCCC4)ncnc32)c(C)c1,-12.4%,/,/,?,-17.3%,4.7%
COC(=O)c1[nH]c2ccc(C)cc2c1NC(=O)CN1CCN(c2ccc(F)cc2)CC1,-4.1%,?,-19.4%,-27.0%,1.58µM*,-0.9%
CSc1nnc(CNC(=O)c2c(-c3ccccc3)noc2C)n1-c1ccc(F)cc1,/,i,/,/,/,/
O=C(CCSc1nc2ccccc2s1)N/N=C/c1c(O)ccc2ccccc12,0.8%,i,3.16µM*,?,-75.6%[10 µM],-12.5%
CN1CCN(c2ccccc2NC(=O)C(Cc2ccccc2)n2cccc2)CC1 (stereo not drawn),-34.1%,29.9µM*,0.0%,-5.8%,-21.6%,-4.5%
COCC(=O)Nc1cc(C(=O)N2CCCC(C(N)=O)C2)cc2nc(-c3ccccc3)n(C)c12 (stereo not drawn),/,i,/,/,/,/
COc1ccc(NS(=O)(=O)c2ccc(N3CCCC3=O)cc2)cn1,1.4%,i,?,?,-52.9%,-19.0%
C=CCNc1nc(NCc2cccc(OC)c2)c2sc(-c3ccccc3)cc2n1,11.2µM*,?,?,/,/,?
NC(c1csc(Nc2cnccn2)n1)c1ccccc1Cl (stereo not drawn),-9.1%,i,-25.6%,/,/,6.2%
Cc1[nH]c2ccc(C(=O)N3CCN(c4cccc(Cl)c4)CC3)cc2c1C,-21.6%,i,8.6%,/,/,?
COC(=O)CC1c2ccccc2C(Cc2ccc(OC)cc2)C(C)N1C(=O)OC (stereo not drawn),/,/,/,/,-19.6%[10 µM],/
C/C(=C\CNc1ncnc2c1ncn2[C@@H]1O[C@@H](CO)[C@@H](O)[C@H]1O)CO,/,/,/,/,-31.2%,/
